Reference: PubChem BioAssay (NCATS)
Results filed as inconclusive are left out. Active and inactive are the calls of the source. Unless noted, calls come from the whole dose curve; as a rule, active = well fitted curve in the direction sought with a large enough effect; inconclusive = small, poorly fitted or top-dose-only effect, or another doubt; inactive = no such curve, though single readings can be large; an effect the other way counts as inactive or inconclusive.

Legend:
[1] = biological target: Lysosomal acid glucosylceramidase (Homo sapiens) (UniProt P04062); experiment: Glucocerebrosidase-p2 (AID 348; in the data active = potency below about 10 µM; note: potency is the fitted concentration of half-maximal effect); conditions: purified GBA, blue fluorogenic substrate, 40 min
Procedure, shortened: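 Normal human glucocerebrosidase (0.2 nM) with blue fluorogenic substrate (80 uM final) in citrate/phosphate pH 5.9 with 10mM sodium taurocholate, 0.01% tween-20; 40 min RT, NaOH/glycine stop; fluorescence Ex 365/Em 440; AC50 from a titration from 0.6 nM upwards.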

[2] = AP1 Signaling Pathway (AID 357; active = well fitted curve in either direction with a large enough effect, not every such curve was filed as active; note: % is set by controls: 0 for no effect and ±100 for the full control effect); conditions: ME-180 AP-1-bla reporter, EGF-induced, beta-lactamase ratio, 5 h; at 7.69 µM (top of the series) unless noted
Procedure, shortened: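 ME-180 cells with beta-lactamase reporter under AP-1 response element, stimulated with EC50 EGF; compounds tested in titration series, 5 h at 37 °C. CCF4 substrate added 2.5 h at room temperature; 460/530 nm emission ratio gave %activity and AC50.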

[3] = biological target: Cytochrome P450 1A2 (Homo sapiens) (UniProt P05177); experiment: p450-cyp1a2 (AID 410; calls by dose curve; note: potency is the fitted concentration of half-maximal effect;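 for activity change, negative = inhibition: -100% = full effect of reference inhibitor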)
Procedure, shortened: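 O-Demethylation of luciferin 6' methyl ether by human CYP1A2 is monitored as luciferase luminescence. Substrate sits at Km (100uM); enzyme is 20nM. Values are scaled to 57 uM furafylline as maximal inhibition.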

[4] = NFAT Signaling Pathway (AID 444; active = well fitted curve in either direction with a large enough effect, not every such curve was filed as active;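 note: carbachol stimulus at about its EC50 of 1 µM final; % is set by controls: 0 for no effect and ±100 for the full control effect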); conditions: Jurkat NFAT-bla M1, carbachol, beta-lactamase ratio, 5 h; at 7.69 µM (top of the series) unless noted
Procedure, shortened: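 Jurkat cells with NFAT-driven β-lactamase reporter and co-expressed M1 receptor, stimulated with carbachol (final 1 uM, ~EC50), compound titration, 5 h at 37 °C. CCF4 loaded 1 h at RT; 460/530 nm ratio gave %activity and AC50.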

[5] = Stat Signaling Pathway (AID 446; active = well fitted curve in either direction with a large enough effect, not every such curve was filed as active;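 note: ME-180 cervical cancer cells given 40 pM IL-6 alongside compound; SIE-controlled beta-lactamase reporter measured as 460/530 nm FRET emission ratio; % is set by controls: 0 for no effect and ±100 for the full control effect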); conditions: ME-180 (cervical carcinoma) SIE beta-lactamase reporter, IL-6 stimulated, 5 h; at 7.69 µM (top of the series) unless noted
Procedure, shortened: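 FRET read-out (405 nm excitation, 460/530 nm emission) of a beta-lactamase reporter under a STAT-inducible element in ME-180 cervical carcinoma cells. Cells with compound receive 40 pM IL-6 for 5 h. Values are normalised to AC90 stimulation and AC90 JAK-inhibitor controls.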

[6] = biological target: Glucocorticoid receptor (Homo sapiens) (UniProt P04150); experiment: GR-GFP Redistribution (AID 450;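 active = compounds whose dose series gives a full or clear partial fitted curve of increased nuclear translocation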; note: potency is the fitted concentration of half-maximal effect); conditions: U2OS GR-GFP nuclear translocation, laser cytometry, 2 h
[7] = biological target: Glucocorticoid receptor (Homo sapiens) (UniProt P04150); experiment: GR-EFC Redistribution (AID 451; calls by dose curve; note: potency is the fitted concentration of half-maximal effect); conditions: CHO-K1 GR-EFC translocation, beta-gal luminescence, 2 h
Procedure, shortened: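 CHO-K1 cells expressing nuclear EA and GR-ED fragments of b-gal; compounds titrated up to 46 uM final, 2 h at 37 C. GR nuclear translocation read as complemented b-gal luminescence after 1 h RT detection.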

[8] = biological target: Mitogen-activated protein kinase 10 (Mus musculus) (UniProt Q61831); experiment: JNK3 AlphaScreen Assay (AID 530; active = well fitted curve in either direction with a large enough effect, not every such curve was filed as active;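 note: kinase came from lysate of stimulated human HepG2 cells; signal reports phosphorylation of biotinylated GST-cJun 1-79 at Ser73 with 10 µM ATP; % is set by controls: 0 for no effect and ±100 for the full control effect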)
Procedure, shortened: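 Activity was read by AlphaScreen after JNK3-containing HepG2 lysate (cytokine pre-activated) phosphorylated biotinylated GST-cJun with 10 uM ATP at room temperature. Phospho-Ser73 cJun antibody with Protein-A acceptor beads provided detection.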

[9] = biological target: Cytochrome P450 3A4 (Homo sapiens) (UniProt P08684); experiment: qHTS Assay for Inhibitors and Substrates of Cytochrome P450 3A4 (AID 884); note: nearly all actives have a fitted effect of over 50% in size; note: potency is the fitted concentration of half-maximal effect
Procedure, shortened: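 Luminescent readout of luciferin produced by CYP3A4 (20 nM) dealkylation of Luciferin-PPXE, 25 uM (its KM). NADPH-driven reaction ran 60 min at RT after 10 min compound preincubation; data scaled to 57 uM ketoconazole as 100% inhibition.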

[10] = biological target: Cytochrome P450 3A4 (Homo sapiens) (UniProt P08684); experiment: qHTS Assay for Activators of Cytochrome P450 3A4 (AID 885); note: nearly all actives have a fitted effect of over 65% in size
Procedure, shortened: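 Luminescent readout of luciferin formed from 25 uM Luciferin-PPXE (KM level) by 20 nM CYP3A4 in 200 mM KPO4, with 60 min NADPH-driven reaction at room temperature after 10 min compound exposure. Ketoconazole (57 uM) defined 100% inhibition.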

[11] = Confirmation and Secondary Assay for Modulators of Hemoglobin Beta Chain Splicing at IVS2 654 locus (AID 910);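 note: HeLa cells stably carrying EGFP split by mutant beta-globin IVS2-654 intron; % of control where 0% means no effect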
Procedure, shortened: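 HeLa cells stably expressing EGFP interrupted by β-globin IVS2-654 intron, seeded overnight in Opti-MEM/2% FCS, then treated 2 days at 37 °C. Restored splicing read as total peak GFP intensity per well by laser scanning cytometry (488 nm excitation, 500–520 nm emission); 500 nM antisense PNA as control.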

[12] = Confirmation and Secondary Assay for Modulators of Hemoglobin Beta Chain Splicing at IVS2 705 locus (AID 930);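 note: HeLa cells stably expressing the EGFP-705 splicing reporter; GFP fluorescence per well restored by corrected splicing of the IVS2-705 intron in EGFP; % of control where 0% means no effect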
Procedure, shortened: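 Splice-correction reporter: EGFP cDNA split by beta-globin intron 2 bearing the 705 mutation, stably in HeLa. Compound incubation 2 days, 37C; fluorescent objects 5-250 µm summed per well.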

[13] = qHTS Assay for Lipid Storage Modulators (AID 1519; calls by dose curve); conditions: Drosophila S3 cells, BODIPY lipid droplet/cell ratio, laser cytometry, cells loaded with oleic acid; for activity change, negative = inhibition: at 57.5 µM (top of the series)
Procedure, shortened: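 Cells seeded at 5,000 per well were treated with compounds over a concentration series and loaded with oleic acid (400 uM, as added). Lipid droplet fluorescence (488 nm excitation, 500-530 nm channel) was read by laser-scanning cytometry and normalized to 20 uM Triacsin C.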

[14] = biological target: Ubiquitin carboxyl-terminal hydrolase 1 (Homo sapiens) (UniProt O94782); experiment: Inhibitors of USP1/UAF1: Pilot qHTS (AID 504865);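 note: rhodamine fluorescence freed from ubiquitin-rhodamine substrate followed over time; top concentration of the series differs between compounds; % is set by controls: 0 for no effect and ±100 for the full control effect; nearly all actives have a fitted effect of over 35% in size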
Procedure, shortened: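 In 50mM HEPES pH 7.8 containing 0.5mM EDTA, 1mM TCEP, 0.1 mg/ml BSA and 0.01% Tween-20, 1nM USP1/UAF1 is exposed to compound for 15 min, then Ub-Rho (150nM final) is added and fluorescence is read over time.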

[15] = biological target: 3',5'-cyclic-AMP phosphodiesterase 4B (Homo sapiens) (UniProt Q07343); experiment: qHTS Assay for Inhibitors of PDE-IV (AID 607; active = well fitted activation curve with a large enough effect in the main read-out, with a control signal flat, not every such curve was filed as active; note: % of control where 0% means no effect)
Procedure, shortened: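 Cell-based read-out of cAMP via a modified cyclic nucleotide-gated channel and membrane potential dye (535/590 nm) in HEK293 cells expressing PDE4 endogenously. Compounds tested up to 22.9 uM final; 100 uM RO 20-1724 reference.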

[16] = biological target: Cytochrome P450 2C9 (Homo sapiens) (UniProt P11712); experiment: qHTS Assay for Inhibitors and Substrates of Cytochrome P450 2C9 (AID 883); note: potency is the fitted concentration of half-maximal effect; nearly all actives have a fitted effect of over 60% in size
Procedure, shortened: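 10nM CYP2C9 + 100uM Luciferin-H (=KM), 25mM KPO4; cpd 10 min 37C; NADPH regen, 60 min 37C; stop/detect with P450 Glo-Buffer 20 min; luminescence. Norm. to 57uM sulphaphenazole as full inhibition.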

[17] = biological target: Cytochrome P450 2C19 (Homo sapiens) (UniProt P33261); experiment: qHTS Assay for Inhibitors and Substrates of Cytochrome P450 2C19 (AID 899); note: potency is the fitted concentration of half-maximal effect; nearly all actives have a fitted effect of over 60% in size
Procedure, shortened: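 Luminescent read-out of luciferin formed from Luciferin-H EGE (10uM, equal to KM). Enzyme 5nM in 50mM KPO4; compound added, 10 min at 37C, then NADPH regenerating system for 60 min at 37C. Full inhibition defined by 57uM ketoconazole.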

[18] = measured here: cell count channel max response
[19] = measured here: lipid channel max response

Sequence of 3',5'-cyclic-AMP phosphodiesterase 4B (Homo sapiens) (Q07343 whole entry, looked up): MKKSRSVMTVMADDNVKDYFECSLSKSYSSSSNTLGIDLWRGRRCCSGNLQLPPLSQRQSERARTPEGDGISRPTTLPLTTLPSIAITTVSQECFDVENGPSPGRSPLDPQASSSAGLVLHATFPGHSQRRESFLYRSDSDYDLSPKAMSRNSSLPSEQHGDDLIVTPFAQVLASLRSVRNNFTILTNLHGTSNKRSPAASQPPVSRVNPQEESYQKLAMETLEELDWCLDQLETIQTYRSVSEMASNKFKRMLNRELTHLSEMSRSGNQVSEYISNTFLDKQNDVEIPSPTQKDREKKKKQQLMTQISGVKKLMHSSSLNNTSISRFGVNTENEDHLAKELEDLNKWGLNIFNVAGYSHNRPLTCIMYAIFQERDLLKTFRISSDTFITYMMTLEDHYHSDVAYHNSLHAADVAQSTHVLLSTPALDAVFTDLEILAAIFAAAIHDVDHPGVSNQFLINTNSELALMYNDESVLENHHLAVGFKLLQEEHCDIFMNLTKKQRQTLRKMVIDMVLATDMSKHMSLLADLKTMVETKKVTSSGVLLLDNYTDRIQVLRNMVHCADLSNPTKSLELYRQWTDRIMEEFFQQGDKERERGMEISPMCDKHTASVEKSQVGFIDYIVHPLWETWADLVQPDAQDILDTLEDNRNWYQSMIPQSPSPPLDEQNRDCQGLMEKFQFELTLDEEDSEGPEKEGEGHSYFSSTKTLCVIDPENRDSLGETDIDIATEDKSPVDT
Sequence of Lysosomal acid glucosylceramidase (Homo sapiens) (P04062 whole entry, looked up): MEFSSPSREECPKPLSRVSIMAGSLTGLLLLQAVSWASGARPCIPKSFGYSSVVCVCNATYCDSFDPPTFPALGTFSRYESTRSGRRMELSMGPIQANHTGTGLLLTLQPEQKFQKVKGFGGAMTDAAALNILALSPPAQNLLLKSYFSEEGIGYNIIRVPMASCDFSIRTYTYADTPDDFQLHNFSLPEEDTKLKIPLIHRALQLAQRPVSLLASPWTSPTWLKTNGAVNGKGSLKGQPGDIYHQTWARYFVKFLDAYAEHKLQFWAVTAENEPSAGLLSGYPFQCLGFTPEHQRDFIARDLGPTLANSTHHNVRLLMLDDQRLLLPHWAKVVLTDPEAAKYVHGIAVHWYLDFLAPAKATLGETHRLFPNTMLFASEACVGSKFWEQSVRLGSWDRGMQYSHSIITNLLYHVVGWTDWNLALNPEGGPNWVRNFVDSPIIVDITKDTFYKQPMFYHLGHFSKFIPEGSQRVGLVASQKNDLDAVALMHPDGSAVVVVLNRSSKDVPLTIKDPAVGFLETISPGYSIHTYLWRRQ
Sequence of Glucocorticoid receptor (Homo sapiens) (P04150 whole entry, looked up, the tested form may be a part): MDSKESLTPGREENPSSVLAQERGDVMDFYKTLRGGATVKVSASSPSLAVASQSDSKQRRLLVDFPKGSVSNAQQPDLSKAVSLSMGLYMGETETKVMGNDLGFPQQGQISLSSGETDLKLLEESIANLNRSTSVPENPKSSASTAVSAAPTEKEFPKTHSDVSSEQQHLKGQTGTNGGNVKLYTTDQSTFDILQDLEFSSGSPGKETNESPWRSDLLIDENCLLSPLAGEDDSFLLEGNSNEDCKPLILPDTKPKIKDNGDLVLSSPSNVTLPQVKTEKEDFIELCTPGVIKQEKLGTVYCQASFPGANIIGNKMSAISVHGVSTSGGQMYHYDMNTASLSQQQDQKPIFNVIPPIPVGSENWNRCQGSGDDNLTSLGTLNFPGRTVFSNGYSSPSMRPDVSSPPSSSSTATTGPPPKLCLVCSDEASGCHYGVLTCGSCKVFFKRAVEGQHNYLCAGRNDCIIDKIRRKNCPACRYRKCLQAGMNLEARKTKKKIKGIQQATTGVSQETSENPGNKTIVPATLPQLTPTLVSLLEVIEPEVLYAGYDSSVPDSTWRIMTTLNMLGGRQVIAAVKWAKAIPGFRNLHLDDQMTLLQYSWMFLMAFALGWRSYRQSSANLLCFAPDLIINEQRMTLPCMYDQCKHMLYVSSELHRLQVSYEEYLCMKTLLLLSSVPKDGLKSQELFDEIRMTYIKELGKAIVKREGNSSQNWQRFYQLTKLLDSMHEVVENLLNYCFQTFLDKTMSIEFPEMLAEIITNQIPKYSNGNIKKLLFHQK
Sequence of Cytochrome P450 1A2 (Homo sapiens) (P05177 whole entry, looked up): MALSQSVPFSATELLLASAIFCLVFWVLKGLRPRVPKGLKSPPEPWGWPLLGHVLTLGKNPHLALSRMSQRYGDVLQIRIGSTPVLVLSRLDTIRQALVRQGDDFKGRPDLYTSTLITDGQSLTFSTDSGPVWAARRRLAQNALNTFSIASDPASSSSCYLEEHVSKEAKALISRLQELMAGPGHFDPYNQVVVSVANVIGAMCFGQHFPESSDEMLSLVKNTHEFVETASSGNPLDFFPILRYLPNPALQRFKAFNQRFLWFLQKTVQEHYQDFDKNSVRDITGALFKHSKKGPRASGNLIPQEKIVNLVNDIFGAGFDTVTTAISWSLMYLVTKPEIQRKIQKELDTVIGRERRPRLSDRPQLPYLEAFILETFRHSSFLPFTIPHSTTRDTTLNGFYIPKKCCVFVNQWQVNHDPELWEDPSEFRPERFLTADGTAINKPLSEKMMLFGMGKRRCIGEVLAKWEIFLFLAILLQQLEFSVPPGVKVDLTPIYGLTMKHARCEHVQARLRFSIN
Sequence of Cytochrome P450 3A4 (Homo sapiens) (P08684 whole entry, looked up): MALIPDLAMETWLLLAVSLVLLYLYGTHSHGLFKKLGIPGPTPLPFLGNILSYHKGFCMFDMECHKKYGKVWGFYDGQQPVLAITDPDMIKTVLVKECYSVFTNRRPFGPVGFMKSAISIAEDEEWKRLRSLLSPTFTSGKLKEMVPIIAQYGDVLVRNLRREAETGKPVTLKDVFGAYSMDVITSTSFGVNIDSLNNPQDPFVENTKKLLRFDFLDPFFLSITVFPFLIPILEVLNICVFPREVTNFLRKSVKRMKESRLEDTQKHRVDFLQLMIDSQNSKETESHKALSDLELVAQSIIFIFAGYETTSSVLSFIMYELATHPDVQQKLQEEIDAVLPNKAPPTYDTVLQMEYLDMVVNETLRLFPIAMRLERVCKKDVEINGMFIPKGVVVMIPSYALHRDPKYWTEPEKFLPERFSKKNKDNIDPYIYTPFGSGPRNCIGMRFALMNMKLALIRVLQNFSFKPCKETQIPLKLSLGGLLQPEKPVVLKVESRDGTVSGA
Sequence of Ubiquitin carboxyl-terminal hydrolase 1 (Homo sapiens) (O94782 whole entry, looked up): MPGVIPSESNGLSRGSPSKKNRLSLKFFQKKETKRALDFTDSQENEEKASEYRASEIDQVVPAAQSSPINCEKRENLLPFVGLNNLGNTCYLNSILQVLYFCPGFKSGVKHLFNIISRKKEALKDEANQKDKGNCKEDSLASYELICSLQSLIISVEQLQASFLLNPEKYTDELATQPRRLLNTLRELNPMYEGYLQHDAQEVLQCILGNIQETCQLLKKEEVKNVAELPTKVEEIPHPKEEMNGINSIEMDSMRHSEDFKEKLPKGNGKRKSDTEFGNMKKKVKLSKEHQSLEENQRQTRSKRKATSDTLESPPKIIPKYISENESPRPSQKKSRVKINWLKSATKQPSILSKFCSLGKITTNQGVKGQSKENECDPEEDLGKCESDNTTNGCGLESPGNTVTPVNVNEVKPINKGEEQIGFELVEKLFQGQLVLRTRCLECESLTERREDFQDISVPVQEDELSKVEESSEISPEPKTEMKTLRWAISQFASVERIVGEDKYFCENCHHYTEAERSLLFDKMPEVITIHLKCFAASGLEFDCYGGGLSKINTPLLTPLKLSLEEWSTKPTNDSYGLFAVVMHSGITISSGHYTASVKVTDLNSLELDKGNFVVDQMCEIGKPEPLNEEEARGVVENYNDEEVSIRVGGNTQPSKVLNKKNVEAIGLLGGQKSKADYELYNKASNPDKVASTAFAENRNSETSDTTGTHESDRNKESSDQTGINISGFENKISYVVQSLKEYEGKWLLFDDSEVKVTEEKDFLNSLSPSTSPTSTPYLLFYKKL
Sequence of Cytochrome P450 2C9 (Homo sapiens) (P11712 whole entry, looked up): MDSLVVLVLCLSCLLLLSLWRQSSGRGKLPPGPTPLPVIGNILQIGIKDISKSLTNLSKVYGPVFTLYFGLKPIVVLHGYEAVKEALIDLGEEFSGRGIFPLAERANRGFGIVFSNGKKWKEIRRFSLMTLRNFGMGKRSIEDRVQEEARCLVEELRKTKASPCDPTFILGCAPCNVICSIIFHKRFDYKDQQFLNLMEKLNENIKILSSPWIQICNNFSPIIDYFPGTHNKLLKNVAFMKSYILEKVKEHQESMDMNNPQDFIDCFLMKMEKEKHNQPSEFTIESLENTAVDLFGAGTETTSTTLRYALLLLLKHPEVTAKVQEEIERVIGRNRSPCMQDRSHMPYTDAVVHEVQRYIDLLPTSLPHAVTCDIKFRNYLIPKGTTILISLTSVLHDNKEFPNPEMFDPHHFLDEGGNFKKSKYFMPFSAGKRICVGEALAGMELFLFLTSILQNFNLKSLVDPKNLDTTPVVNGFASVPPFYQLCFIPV
Sequence of Cytochrome P450 2C19 (Homo sapiens) (P33261 whole entry, looked up): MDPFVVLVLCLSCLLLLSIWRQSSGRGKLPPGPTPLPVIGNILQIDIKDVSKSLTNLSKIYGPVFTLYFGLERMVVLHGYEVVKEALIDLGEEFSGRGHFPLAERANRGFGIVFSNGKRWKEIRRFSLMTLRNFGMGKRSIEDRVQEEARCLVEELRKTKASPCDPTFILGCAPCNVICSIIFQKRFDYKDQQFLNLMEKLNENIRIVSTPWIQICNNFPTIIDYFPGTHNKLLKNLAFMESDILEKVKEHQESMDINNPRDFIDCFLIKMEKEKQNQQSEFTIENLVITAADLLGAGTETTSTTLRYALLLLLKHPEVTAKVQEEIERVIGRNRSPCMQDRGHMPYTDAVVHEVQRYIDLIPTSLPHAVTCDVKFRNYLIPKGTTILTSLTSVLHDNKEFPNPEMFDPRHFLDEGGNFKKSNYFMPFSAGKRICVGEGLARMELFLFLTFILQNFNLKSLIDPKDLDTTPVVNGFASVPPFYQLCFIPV

Row | SMILES | Potency [1] | activity change, negative = inhibition [2] | Potency [3] | activity change, negative = inhibition [4] | activity, negative = inhibition [5] | Potency [6] | Potency [7] | Potency [8] | Potency [9] | Potency [10] | Potency [11] | outcome [12] | activity change, negative = inhibition [13] | max response [13, 18] | max response [13, 19] | Potency [14] | Potency [15] | Potency [16] | Potency [17]
1 | Cc1cccc(CNc2cc(-c3ccc(C(=O)N(C)C)cc3)ncn2)c1 | > 11.4 µM (inactive) | -7.22% (inactive) | 15.8 µM (active) | 13.4% (inactive) | -2.64% (inactive) | > 46 µM (inactive) | > 46 µM (inactive) | inactive | 3.16 µM (active) | inactive | inactive | inactive | 0.763% (inactive) | 0.996% | 1.9% | inactive |  |  | 
2 | COc1ccc2[nH]cc(CCNc3ncnc4ccc(-c5ccc(C(=O)N(C)C)cc5)cc34)c2c1 | > 11.4 µM (inactive) | -28% (inactive) | 12.6 µM (active) | 5.5% (inactive) | -28.2% (inactive) | > 46 µM (inactive) | > 46 µM (inactive) | inactive | 2.51 µM (active) | inactive | inactive | inactive | 0.717% (inactive) | -23.3% | -23.3% |  | inactive | 251 nM (active) | 7.94 µM (active)
3 | Cc1cccc(CNc2ncncc2-c2ccccc2C(F)(F)F)c1 | > 11.4 µM (inactive) | -9.35% (inactive) | 12.6 µM (active) | -6.75% (inactive) | -0.642% (inactive) | > 46 µM (inactive) | > 46 µM (inactive) | inactive | 0.0794 µM (active) | inactive | inactive | inactive | 4.45% (inactive) | -2.27% | 3.62% |  |  |  | 
4 | N#Cc1cccc(-c2nc(Nc3ccncc3)c3ccccc3n2)c1 | 2.09 µM (active) | -0.676% (inactive) | 0.631 µM (active) | -19.2% (inactive) | 8.07% (inactive) | > 46 µM (inactive) | > 46 µM (inactive) | inactive |  | inactive | inactive | inactive | 5.79% (inactive) | 4.98% | 11.4% |  | inactive |  | 
5 | Cn1cccc1C(=O)N1CCC2(CCN(C(=O)Nc3ccccc3)CC2)CC1 | > 11.4 µM (inactive) | -3.67% (inactive) | inactive | 5.41% (inactive) | -8.38% (inactive) |  | > 46 µM (inactive) | inactive | inactive |  |  |  | 5.15% (inactive) | 0.66% | 6.81% |  | inactive |  | 
6 | CS(=O)(=O)Nc1cccc(-c2nc(N3CCOCC3)c3ccccc3n2)c1 | > 11.4 µM (inactive) | -11.2% (inactive) | 5.01 µM (active) | 27.4% (inactive) | -10.3% (inactive) | > 46 µM (inactive) | > 46 µM (inactive) | inactive | 1.58 µM (active) | inactive | inactive | inactive | 2.88% (inactive) | -24.3% | -22% | inactive |  |  | 
